Data reported in PubChem BioAssay (EPA / NIEHS).
Calls of active or inactive are those of the source. How the source made its calls: active means hit-call score of the fitted dose curve at least 0.9, where 1 is the maximum; inactive means score below 0.9.

Tests used:
[1] = BSK_hDFCGF_SRB: Viability Assessment in the BioMAP Diversity Plus: hDFCGF Assay (AID 2283061); conditions: primary human foreskin fibroblasts;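 further: cells exposed to compound for 24 h before the read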
How it was run: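 Human foreskin primary fibroblasts were treated with compound and assessed 24 h after dosing. Total protein was measured by sulforhodamine B staining (0.1% SRB after 10% TCA fixation, 560 nm read) as a cytotoxicity marker, with bidirectional fitting against DMSO baseline.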

[2] = read-out: TIMP metallopeptidase inhibitor 1 (TIMP1), TIMP1 (gene 7076); experiment: BSK_hDFCGF_TIMP1: BioMAP Diversity Plus: hDFCGF Assay for TIMP metallopeptidase inhibitor 1 (TIMP1) Biomarker Activity (AID 2283062); conditions: primary human foreskin fibroblasts; actives raise or lower the signal
How it was run: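 Primary human foreskin fibroblasts in the hDFCGF system were dosed with compound for 24 h, then TIMP-1 was measured by ELISA. Activity was fitted bidirectionally relative to DMSO control; parallel SRB staining assessed cytotoxicity.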

[3] = read-out: Matrix Metallopeptidase 1 (MMP1), MMP1 (gene 4312); experiment: BSK_hDFCGF_MMP1: BioMAP Diversity Plus: hDFCGF Assay for Matrix Metallopeptidase 1 (MMP1) Biomarker Activity (AID 2283064); conditions: primary human foreskin fibroblasts; actives raise or lower the signal
How it was run: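 ELISA read-out of MMP1 from human foreskin fibroblasts (primary skin cells), 24 h post-dose. Gain or loss of signal was fitted bidirectionally versus DMSO negative control; cytotoxicity was checked by SRB in parallel cultures.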

[4] = read-out: Vascular cell adhesion molecule 1 (VCAM1), VCAM1 (gene 7412); experiment: BSK_hDFCGF_VCAM1: BioMAP Diversity Plus: hDFCGF Assay for Vascular cell adhesion molecule 1 (VCAM1) Biomarker Activity (AID 2283065); conditions: primary human foreskin fibroblasts; actives raise or lower the signal;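 on AC50: VCAM-1 protein level quantified by ELISA after 24 h chemical exposure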
How it was run: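 Primary human foreskin fibroblasts (hDFCGF system) were dosed with chemical and VCAM-1 was measured by ELISA 24 h later. Bidirectional curve fitting used DMSO as negative control and activity baseline.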

[5] = read-out: Plasminogen activator inhibitor-1 (PAI1), SERPINE1 (gene 5054); experiment: BSK_hDFCGF_PAI1: BioMAP Diversity Plus: hDFCGF Assay for Plasminogen activator inhibitor-1 (PAI1) Biomarker Activity (AID 2283066); conditions: primary human foreskin fibroblasts; actives raise or lower the signal
How it was run: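 ELISA readout of PAI-1 from primary human skin fibroblast cultures, 24 h after compound addition. Gain or loss of signal was fitted bidirectionally against DMSO baseline.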

[6] = read-out: Intercellular Adhesion Molecule 1 (ICAM1), ICAM1 (gene 3383); experiment: BSK_KF3CT_ICAM1: BioMAP Diversity Plus: KF3CT Assay for Intercellular Adhesion Molecule 1 (ICAM1) Biomarker Activity (AID 2283067); conditions: primary human keratinocytes with fibroblasts; actives raise or lower the signal
How it was run: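 Human keratinocyte plus foreskin fibroblast primary co-culture was exposed to chemical for 24 h. ICAM-1 was then quantified by ELISA, and the data were fit bidirectionally against DMSO as the negative control and baseline.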

[7] = read-out: Interferon-gamma inducible Protein 10 (IP10), CXCL10 (gene 3627); experiment: BSK_KF3CT_IP10: BioMAP Diversity Plus: KF3CT Assay for Interferon-gamma inducible Protein 10 (IP10) Biomarker Activity (AID 2283068); conditions: primary human keratinocytes with fibroblasts; actives raise or lower the signal
How it was run: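 In a primary skin co-culture of keratinocytes and fibroblasts, IP-10 is quantified by ELISA at 24 h after dosing. SRB staining of parallel wells monitors overt toxicity. Curves are fitted both directions against DMSO.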

[8] = BSK_KF3CT_SRB: Viability Assessment in the BioMAP Diversity Plus: KF3CT Assay (AID 2283069); conditions: primary human keratinocytes with fibroblasts
How it was run: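 SRB read-out at 560 nm (0.1% stain, TCA-fixed cells) gauges overt cytotoxicity in a human skin keratinocyte–fibroblast co-culture 24 h post-dosing. Signal change was fitted bidirectionally relative to DMSO control.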

[9] = read-out: Interleukin-1 alpha (IL1a), IL1A (gene 3552); experiment: BSK_KF3CT_IL1a: BioMAP Diversity Plus: KF3CT Assay for Interleukin-1 alpha (IL1a) Biomarker Activity (AID 2283070); conditions: primary human keratinocytes with fibroblasts; actives raise or lower the signal
How it was run: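 Primary skin co-culture (keratinocytes, foreskin fibroblasts), 24 h exposure; ELISA for IL-1a; bidirectional curve fit vs DMSO.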

[10] = read-out: TIMP metallopeptidase inhibitor 2 (TIMP2), TIMP2 (gene 7077); experiment: BSK_KF3CT_TIMP2: BioMAP Diversity Plus: KF3CT Assay for TIMP metallopeptidase inhibitor 2 (TIMP2) Biomarker Activity (AID 2283071); conditions: primary human keratinocytes with fibroblasts; actives raise or lower the signal
How it was run: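 ELISA readout of TIMP-2 in keratinocyte plus foreskin fibroblast co-cultures (human skin primary cells), 24 h post-dose. Gain or loss of signal fitted relative to DMSO.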

[11] = read-out: C-C motif chemokine 2 (Homo sapiens) (UniProt P13500); experiment: BSK_KF3CT_MCP1: BioMAP Diversity Plus: KF3CT Assay for Monocyte Chemoattractant Protein 1 (MCP1/CCL2) Biomarker Activity (AID 2283073); conditions: primary human keratinocytes with fibroblasts; actives raise or lower the signal
How it was run: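 Human keratinocyte plus foreskin fibroblast primary co-culture exposed to chemical for 24 h. MCP-1 levels measured by ELISA. Bidirectional curve fitting relative to DMSO negative control as baseline.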

[12] = read-out: Matrix Metallopeptidase 9 (MMP9), MMP9 (gene 4318); experiment: BSK_KF3CT_MMP9: BioMAP Diversity Plus: KF3CT Assay for Matrix Metallopeptidase 9 (MMP9) Biomarker Activity (AID 2283074); conditions: primary human keratinocytes with fibroblasts; actives raise or lower the signal;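 on AC50: MMP9 protein level quantified by ELISA in the co-culture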
How it was run: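 ELISA read-out of MMP-9 at 24 h post-dosing in a co-culture of human skin keratinocytes and foreskin fibroblasts. Gain or loss of signal was fitted in both directions against DMSO.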

[13] = read-out: urokinase plasminogen activator (uPA), PLAU (gene 5328); experiment: BSK_KF3CT_uPA: BioMAP Diversity Plus: KF3CT Assay for urokinase plasminogen activator (uPA) Biomarker Activity (AID 2283075); conditions: primary human keratinocytes with fibroblasts; actives raise or lower the signal
How it was run: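 Skin co-culture (keratinocytes + foreskin fibroblasts), human primary; 24 h post-dose; uPA by ELISA; gain/loss fit vs DMSO baseline.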

[14] = read-out: E-selectin (Homo sapiens) (UniProt P16581); experiment: BSK_LPS_Eselectin: BioMAP Diversity Plus: LPS Assay for Eselectin Biomarker Activity (AID 2283077); conditions: primary human HUVEC with PBMC; actives raise or lower the signal
How it was run: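 Human umbilical vein endothelial cells co-cultured with peripheral blood mononuclear cells under LPS stimulation; E-selectin measured by ELISA 24 h after chemical dosing. Activity fitted bidirectionally against DMSO as negative control and baseline.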

[15] = read-out: Interleukin-8 (IL8), CXCL8 (gene 3576); experiment: BSK_LPS_IL8: BioMAP Diversity Plus: LPS Assay for Interleukin-8 (IL8) Biomarker Activity (AID 2283078); conditions: primary human HUVEC with PBMC; actives raise or lower the signal
How it was run: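 Human umbilical vein endothelial cells co-cultured with PBMC were stimulated with LPS; IL-8 levels were measured by ELISA 24 h after chemical dosing. Activity was fitted bidirectionally against DMSO as negative control and baseline.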

[16] = BSK_LPS_SRB: Viability Assessment in the BioMAP Diversity Plus: LPS Assay (AID 2283079); conditions: primary human HUVEC with PBMC;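 further: total protein by sulforhodamine B absorbance as a cytotoxicity measure; measured one day after compound addition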
How it was run: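 Human umbilical vein endothelial cells co-cultured with PBMC (LPS system) were dosed for 24 h. Total protein was stained with 0.1% sulforhodamine B after 10% TCA fixation, read at 560 nm, and fitted bidirectionally against DMSO baseline.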

[17] = read-out: Interleukin-1 alpha (IL1a), IL1A (gene 3552); experiment: BSK_LPS_IL1a: BioMAP Diversity Plus: LPS Assay for Interleukin-1 alpha (IL1a) Biomarker Activity (AID 2283080); conditions: primary human HUVEC with PBMC; actives raise or lower the signal
How it was run: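 Human umbilical vein endothelial cells co-cultured with peripheral blood mononuclear cells were LPS-stimulated and exposed to test chemicals for 24 h. IL-1 alpha was quantified by ELISA, with bidirectional curve fitting against DMSO as the negative control and baseline.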

[18] = read-out: Transforming growth factor beta 1 (TGFb1), TGFB1 (gene 7040); experiment: BSK_KF3CT_TGFb1: BioMAP Diversity Plus: KF3CT Assay for Transforming growth factor beta 1 (TGFb1) Biomarker Activity (AID 2283072); conditions: primary human keratinocytes with fibroblasts; actives raise or lower the signal
How it was run: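 Read-out: ELISA for TGF-b1 in keratinocyte/foreskin fibroblast human skin co-culture, 24 h after dosing; bidirectional curve fit vs DMSO baseline; gain or loss of signal scored.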

CD40, CD40 (gene 958) = experiment: BSK_LPS_CD40: BioMAP Diversity Plus: LPS Assay for CD40 Biomarker Activity (AID 2283076); conditions: primary human HUVEC with PBMC; actives raise or lower the signal
How it was run: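 Primary human umbilical vein endothelial cells co-cultured with peripheral blood mononuclear cells, LPS-stimulated, were dosed with chemical and read 24 h later. CD40 levels were measured by ELISA and fitted bidirectionally against DMSO as negative control and baseline.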

[19] = read-out: Monokine induced gamma interferon (MIG), CXCL9 (gene 4283); experiment: BSK_hDFCGF_MIG: BioMAP Diversity Plus: hDFCGF Assay for Monokine induced gamma interferon (MIG) Biomarker Activity (AID 2283063); conditions: primary human foreskin fibroblasts; actives raise or lower the signal
How it was run: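 ELISA read-out of MIG from primary human dermal fibroblasts 24 h post-dosing. Gain or loss of signal fitted bidirectionally, DMSO as baseline.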

Measured: AC50

Chain of E-selectin (Homo sapiens) (P16581 whole entry, looked up): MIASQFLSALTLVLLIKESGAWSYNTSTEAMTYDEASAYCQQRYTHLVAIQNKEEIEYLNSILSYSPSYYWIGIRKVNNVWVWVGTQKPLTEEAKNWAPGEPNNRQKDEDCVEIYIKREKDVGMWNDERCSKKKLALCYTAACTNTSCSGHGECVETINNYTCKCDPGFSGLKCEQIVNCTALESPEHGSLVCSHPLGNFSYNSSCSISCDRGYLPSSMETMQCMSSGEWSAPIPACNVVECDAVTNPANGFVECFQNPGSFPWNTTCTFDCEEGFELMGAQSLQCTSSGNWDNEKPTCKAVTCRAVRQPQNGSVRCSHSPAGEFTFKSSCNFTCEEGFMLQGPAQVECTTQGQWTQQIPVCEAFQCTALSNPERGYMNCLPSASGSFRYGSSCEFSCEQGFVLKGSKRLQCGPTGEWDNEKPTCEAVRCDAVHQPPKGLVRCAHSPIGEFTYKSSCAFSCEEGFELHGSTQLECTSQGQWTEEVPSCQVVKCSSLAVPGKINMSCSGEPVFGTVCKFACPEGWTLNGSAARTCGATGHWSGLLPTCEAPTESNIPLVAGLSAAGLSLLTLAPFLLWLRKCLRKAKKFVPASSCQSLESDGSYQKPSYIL

C=CCOC(=O)CCC1CCCCC1
not listed: [18] | CD40, CD40 (gene 958) | [19]
inactive: all other assays above

CCCCC(CC)COCCC#N (stereo not drawn)
active: [2] 20 µM | [4] 7.05 µM | [7] 5.08 µM
not listed: CD40, CD40 (gene 958) | [19]
inactive: all other assays above

CC[Si](OC(C)=O)(OC(C)=O)OC(C)=O
not listed: [18] | CD40, CD40 (gene 958) | [19]
inactive: all other assays above

CC1COc2ccccc2N1C(=O)C(Cl)Cl (stereo not drawn)
inactive: [2] | [6] | [8] | [10] | [18] | [11] | [15]
active: [1] 20 µM | [3] 20 µM | [4] 1.78 µM | [5] 0.0533 µM | [9] 0.629 µM | [12] 13.7 µM | [13] 0.0271 µM | [14] 20 µM | [16] 7.42 µM | [17] 13.2 µM

CC(=O)[C@H]1CC[C@H]2[C@@H]3CC=C4C[C@@H](O)CC[C@]4(C)[C@H]3CC[C@]12C
not listed: [18] | [19]
inactive: all other assays above

O=C=NC1CCC(CC2CCC(N=C=O)CC2)CC1 (stereo not drawn)
active: [5] 25.6 µM | [13] 0.016 µM
not listed: CD40, CD40 (gene 958) | [19]
inactive: all other assays above

C=C(C)C(=O)O[C@H]1C[C@@H]2CC[C@@]1(C)C2(C)C
inactive: [18]
active: [2] 20 µM | [19] 34.8 µM | [3] 34.8 µM | [4] 26.4 µM | [5] 12.8 µM | [6] 28.8 µM | [7] 16.9 µM | [8] 14.6 µM | [9] 20 µM | [10] 10.2 µM | [11] 12.8 µM | [12] 20 µM | [13] 13.8 µM | [14] 29.6 µM | [15] 31.2 µM | [16] 30.4 µM | [17] 25.8 µM
